Calls of active or inactive are those of the source. The calls were made as follows: active = hit-call score of the fitted dose curve at least 0.9, where 1 is the maximum; inactive = score below 0.9.

As usually defined, the AC50 is the concentration giving half of the maximal activity seen.

Read-out in the test: Cytochrome P450 7A1 (Homo sapiens) (UniProt P22680)
As to the kind of experiment: LTEA_HepaRG_CYP7A1: Life Technologies and Expression Analysis (LTEA) Assay for Cytochrome P450 7A1 (CYP7A1) using HepaRG (AID 2283496). The following applies: mRNA level, 48 h; actives raise or lower the signal. On the procedure:
LTEA_HepaRG is a cell based, multiplexed-readout assay that uses HepaRG, a human liver cell line, with measurements taken at 48 hours after chemical dosing on a 96-well plate.LTEA_HepaRG_CYP7A1 is one of 102 assay component(s) measured in the LTEA HepaRG cell culture assay. It is a marker of NR mediated metabolism.Data from the assay component LTEA_HepaRG_CYP7A1 was analyzed into 1 endpoint. This assay endpoint, LTEA_HepaRG_CYP7A1, was analyzed with bidirectional fitting relative to DMSO as the negative control and baseline of activity. Using a type of inducible reporter, measures of mRNA induction for gain or loss-of-signal activity can be used to understand regulation of transcription factor activity. To generalize the intended target to other relatable targets, this assay endpoint is annotated to the cyp intended target family, where the subfamily is xenobiotic metabolism.
A total of 1060 chemcials from the ToxCast library were tested in eight-point concentration-response experiments. Cell culture and cytotoxicity assays were conducted at Thermo Fisher Scientific's Custom Services facility (Madison, WI). A single lot of human HepaRG cells (Thermo Fisher Scientific, Frederick, MD) was used for the cell culture experiments. 96-well format collagen type I coated plates of human HepaRG cells were prepared using established methods. Briefly, cryopreserved HepaRG cells were thawed, plated at a density of approximately 100,000 cells/well in HepaRG Thaw, Plate, and General Purpose media (HPRG770, Thermo Fisher Scientific), and incubated for 48 hours. 0.5% DMSO was selected as vehicle control to balance the requisite need of DMSO in HepaRG cultures to maintain differentiation (for example, baseline metabolism, proportions of hepatocytes vs. cholangiocytes), while enabling further hepatic receptor pathway activation (for example, PXR and CAR) in response to chemical exposure. 48 hours after plating, the culture medium was replaced with HepaRG Serum-Free Incudtion Media. Cells were exposed to each test chemical in duplicate and maintained in CO2 incubators for another 48 hours. Chemical plates were thawed to room temperature and 200x concentrations of treatment groups were prepared. 8-point conentration-reponse curves were made with the highest exposure at 100 uM, followed by half-log dilutions, all in 0.5% DMSO. Each test plate contained variouse controls, induction positive controls (1mM phenobarbital), cytotoxicity positive controls ([…] aflatoxin B1), vehicle controls (0.5% DMSO), and total lysis controls (0.5% DMSO). Cell morphology images were taken using an Essen IncuCyte FLR automated microscope, with six 96-well plates imaged in about 24 minutes. Images were captured and exported and JPEG files. Spent culture media was transfered to black-well plates for the LDH assay, and remaining media was sorted at -80 C for later use. Cells were treated with RLT buffer and frozen until shipped for gene expression analysis. Total RNA was isolated from the cell suspension in 75 uL of Buffer RLT (Qiagen, Germantown, MD 20874) by Quintiles/Expression Analysis (Durham, NC) using a custom isolation procedure. Total RNA from each plate well was transferred to a preamplification plate. Fluidigm's 96.96 Dynamic ArrayTM (Fluidigm, Amsterdam, the Netherlands) technology was used for gene expression analyses by quantitative reverse transcription polymerase chain reaction (qRT-PCR, performed by Quintiles/Expression Analysis, Durham, NC)89. Standard TaqManTM Assays (Applied Biosystems/ThermoFisher Scientific, Foster City, CA) were used to assess the expression of 93 genes selected based on their selectivity and sensitivity to important hepatic receptors known to be modulated by environmental chemicals; importance in human hepatocyte functionality; and hepatotoxicity. […]
On to `O=C=NCCCCCCN=C=O`, for which the molecule was classed as inactive. The same measure, in the same setting: the same measure for `CN1C(=O)CC[C@H]1c1cccnc1`: “inactive”.

Turning to `CCN(Cc1cccnc1)C(=O)c1cccc(Cl)c1[C@]1(C)C(=O)N(Cc2ccc(OC)cc2OC)c2ccc(Cl)cc21`, the AC50 was 22.3 µM (active).

`O=c1ccc2ccccc2o1`: the result was inactive. Take `Oc1ccccc1`: the molecule was classed as inactive.

As to `O=c1[nH]sc2ccccc12`, the result was inactive. For the molecule `CC[C@@H]1C[C@H](N(Cc2cc(C(F)(F)F)cc(C(F)(F)F)c2)C(C)=O)c2cc(C(F)(F)F)ccc2N1C(=O)OC(C)C`, the molecule was called inactive. Still for that read-out and setting: the same measure for `c1ccc2ccccc2c1`: “inactive”. On to `CC1(C)NC(=O)N(c2ccc([N+](=O)[O-])c(C(F)(F)F)c2)C1=O`, for which the AC50 is 90.1 µM (active).

As for `Oc1ccc2ccccc2c1`, the molecule was called inactive.

Consider `COc1cc(C(=O)NC2CCN(C)CC2)ccc1Nc1ncc2c(n1)N(C1CCCC1)CC(F)(F)C(=O)N2C`, for which the AC50 was 8.23 µM (active). For `c1ccc(C[n+]2cccc3ccccc32)cc1`, the AC50 was 33.7 µM (active). For the molecule `CCCCCCCCCCCO`, the result was inactive. For the molecule `CC[C@H](NC(=O)c1cc(F)ccc1NS(=O)(=O)c1cccc2cccnc12)c1ccccc1`, the AC50 is 33.8 µM (active).

Take `CCCCCc1ccc(N)cc1`: the result was inactive. `COc1ccc2cc(S(=O)(=O)N[C@H](CC(=O)N[C@H](Cc3ccc(CN4[C@H](C)CCC[C@@H]4C)cc3)C(=O)N(C)C(C)C)c3ccc4c(c3)OCO4)ccc2c1`: the result was inactive.

Consider `CCN(CC)C(=O)c1cc(S(=O)(=O)Cc2ccccc2)c(N2CCC(c3ccccc3)CC2)cc1N(CC)CCN(C)C`, for which the result was inactive. As for `NCc1cccc(C2CCN(C(=O)c3ccc(C#Cc4ccccc4F)o3)CC2)c1`, the AC50 is 86.3 µM (active). Take `CCCCCCCCOc1ccc(C(=O)c2ccccc2)c(O)c1`: the molecule was classed as inactive. Regarding `CCCCOC(=O)c1ccc(O)cc1`, the result was inactive. `COc1cccc([C@H](O)C2CCN(CCc3ccc(F)cc3)CC2)c1OC`: the outcome was inactive. `c1ccc2n[nH]nc2c1`: the molecule was called inactive. On the same count and under the same terms, as for `Clc1cc(Cl)c2c(c1)N=C1CCCCCN1C2`, the entry is “inactive”.

`Cc1oc2c(NC(=O)c3c(Cl)cccc3Cl)cccc2c1C(C)(C)O`: the AC50 was 57.3 µM (active). Regarding `CCN(Cc1cccc(S(=O)(=O)O)c1)c1ccc(C(=C2C=CC(=[N+](CC)Cc3cccc(S(=O)(=O)O)c3)C=C2)c2ccccc2S(=O)(=O)[O-])cc1`, the molecule was called inactive. Consider `O=C(O)c1ccccc1-n1cc(C(=O)O)c(=O)c2cc(Nc3c(F)cc(F)cc3Cl)c(Cl)cc21`, for which the molecule was called inactive.

Turning to `O=C1c2ccccc2C(=O)N1CCc1noc(-c2ccc(CN3CCCCCC3)s2)n1`, the molecule was called inactive.

As for `O=C(O)Cc1cc(I)c(Oc2ccc(O)c(I)c2)c(I)c1`, the AC50 was 56.8 µM (active).

Take `CCO[Si](CCCNC(N)=O)(OCC)OCC`: the molecule was classed as inactive. For the molecule `O=c1c(-c2ccc(O)cc2)coc2cc(O)cc(O)c12`, the outcome was inactive. Regarding `CCCCCCCCOC(=O)c1cc(O)c(O)c(O)c1`, the result was inactive. With `O=CCCCC=O`, the molecule was classed as inactive. With `CCCC(=O)OCCC(C)C`, the call was inactive. Take `CC1=CC(=O)/C(=C(/C)O)C(=O)O1`: the outcome was inactive. Take `CCCCOC(=O)CC(CC(=O)OCCCC)(OC(C)=O)C(=O)OCCCC`: the call was inactive. Take `Cc1ncc(CO)c(CO)c1O`: the result was inactive. Consider `NC(=O)c1nc(-c2cccc(-c3cc(F)ccc3OCC(F)(F)C(F)(F)F)c2)n[nH]1`, for which the molecule was called inactive. Take `CN(C[C@@H](CC[N+]12CCC(C3CCCCC3)(CC1)CC2)c1ccc(Cl)c(Cl)c1)C(=O)c1cc(C(F)(F)F)cc(C(F)(F)F)c1`: the AC50 is 23.4 µM (active). With `O=C1CCC(C2CCCCC2)CC1`, the molecule was classed as inactive. Regarding `CCCCCCCCN(C)CCCCCCCC`, the call was inactive.

These data come from PubChem BioAssay (EPA / NIEHS).
